Bioassay records (PubChem)
Rows were chosen to be rich in hits. Some 21% of all compounds tested hit in one or more screens of this group.
HCV inh – HCV inhibition; Huh7.5.1 HCVcc-Cre infection, luciferase reporter, 44 h; Potency, µM (highest dose often 41.8 µM), without a hit: at the highest dose activity change, negative = inhibition, usual class: inhibitors; actives 3.4% (n = 340,000); also: potency is read from the fitted curve at half-maximal effect; % is scaled to controls: 0 for no effect and ±100 for the full control effect
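Seed cells (1,000/well) for 4 h; treat with compound and infect with HCVcc-Cre, moi about 0.5. Incubate 44 h, then detect luciferase activity.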
AMA1 RON2 block – inhibitors of Plasmodium falciparum AMA1-RON2 interaction. actives 0.2% (n = 360,000). Potency, µM (doses to about 58.2 µM), inactives show at the top dose activity change, negative = inhibition, hits mostly inhibitors. AlphaScreen AMA1-biotinylated RON2 peptide binding. AID 720542;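 also: potency is read from the fitted curve at half-maximal effect; 0% = vehicle wells and -100% = peptide control; nearly all actives have a fitted effect of over 45% in size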
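AMA1 (3D7) with his tag at 25 nM final met compounds first, then biotinylated RON2 peptide at 25 nM; detection used donor plus acceptor beads, 10 µg/mL apiece, read by AlphaScreen after 30 min at room temperature.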
Shiga toxin inh – inhibitors of Shiga toxin in Vero cells; Vero cells, Shiga toxin protein synthesis inhibition reporter; inhibition, % at 38.7 µM; actives 9.2% (n = 290,000); AID 2315; in the data active = inhibition mostly above about 28%, no sharp cut-off; inactive = mostly below about 43%; also: 0% is about no effect
CHX counter – counter-screen for Shiga toxin inhibitors: cycloheximide protein synthesis inhibition. cell reporter, cycloheximide protein synthesis inhibition counterscreen. max response, %. actives 12% (n = 300,000). AID 2314; in the data active = max response mostly above about 13%, no sharp cut-off; inactive = mostly below about 14%; also: read at 38.3 µM for the half of the compounds with a filed dose; 0% is about no effect
Pf growth 96h – inhibits malaria parasite growth, 96 h. P. falciparum luciferase reporter growth, 96 h. Potency, µM (series often up to 28.7 µM), for inactives: at the highest dose activity change, negative = inhibition, hits mostly inhibitors. actives 6.9% (n = 320,000); also: potency is read from the fitted curve at half-maximal effect; % is scaled to controls: 0 for no effect and ±100 for the full control effect
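Infected RBCs, 2% Hct / 0.05% parasitemia final; luciferase-reporter P. falciparum; cpd 96 h, 37 C, 5% CO2; luciferase detection reagent; luminescence.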
Pf growth 48h – inhibits P. falciparum growth in the first generation, 48 h; P. falciparum luciferase growth in erythrocytes, 48 h; Potency, µM (highest dose often 28.7 µM), for inactives: at the top dose activity change, negative = inhibition, actives largely listed as inhibitors; actives 5.9% (n = 310,000); also: potency is read from the fitted curve at half-maximal effect; % is scaled to controls: 0 for no effect and ±100 for the full control effect
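Growth was read as firefly luciferase luminescence after a 48 h, 37 C, 5% CO2 exposure of compounds to reporter-bearing P. falciparum cultures (0.1% parasitemia, 2% hematocrit final) in Albumax-supplemented RPMI 1640.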
Active calls of the source: *; ? = inconclusive; . = not tested or not shown; [ ] = remark or other dose. Unless noted, calls follow the shape of the dose curve; as a rule, active = well fitted curve in the direction sought with a large enough effect; inconclusive = small, poorly fitted or top-dose-only effect, or another doubt; inactive = no such curve, though single readings can be large; an effect the other way counts as inactive or inconclusive.

SMILES	HCV inh	AMA1 RON2 block	Shiga toxin inh	CHX counter	Pf growth 96h	Pf growth 48h
CCCCCCn1c(CN2CCCCC2C)nc2c1c(=O)n(C)c(=O)n2C (stereo unspecified)	25µM*	38%	-4	-2	?	-13%
CC(C)(C)c1csc(NC(=O)CCc2ccccc2)n1	?	15%	.	25*	?	-21%
O=C(CN1CCN(c2cccc(C(F)(F)F)c2)CC1)N(C1CCCC1)C1CCS(=O)(=O)C1 (stereo unspecified)	?	0%[11.6 µM]	.	.	8.3µM*	15µM*
CC(C)Nc1nc(Nc2ccc(C(N)=O)cc2)c2sccc2n1	.	0%	.	.	.	.
COc1ccc(OCc2nn[nH]n2)cc1	12%	-2%	19	1	?	48%
COc1ccc(C(=O)NCC(c2ccc(F)cc2)N2CCOCC2)cc1S(=O)(=O)N1CCCC1 (stereo unspecified)	3%	11%	-10	1	10µM*	?
COc1ccccc1CN(C)C(=O)CN1CCN(S(=O)(=O)c2ccc3c(c2)OCCCO3)CC1	-10%	6%	.	.	?	?
COc1ccc(S(=O)(=O)NC2CCc3ccccc32)cc1OC (stereo unspecified)	12%	-2%	21	-1	9%	-3%
CCOC(=O)CCCCC(=O)c1[nH]c(=O)[nH]c1Cn1cnc2ccccc21	6%	38µM*	-6	-2	.	-7%
CCCN(CC(=O)Nc1ccccc1C)C(=O)c1ccc(OCc2c(C)noc2C)cc1	?	0%	.	.	0%	?
CC1CCc2c(sc3nc(SCC(=O)O)n(-c4ccccc4)c(=O)c23)C1 (stereo unspecified)	13%	-6%	-5	4	?	-16%
Cc1cc(C)c2nc(N3CCN(C)CC3)c(C#N)cc2c1	-3%	5%	-10	11	?	1%
O=C(NCc1cc(Cl)cc(Cl)c1)c1csc([C@@H]2C[C@H](O)[C@@H](CO)O2)n1	.	0%	.	.	.	.
CCOC(=O)CN1C(=O)S/C(=C/C=C/c2ccc(N(C)C)cc2)C1=O	?	?	15	30*	-14%	105%
O=C(NCCc1ccccn1)c1nc(Cn2ccc([N+](=O)[O-])n2)no1	6%	62%	-13	-2	?	20%
COC(=O)[C@@]1(Sc2ccc(C)cc2)CC(=O)N(C(=O)c2ccccc2)[C@@H]1c1ccccc1	.	-5%	.	.	.	.
COc1ccc(CC(=O)Nc2ccc(/C(C)=N\NC(=O)c3ccc(Br)o3)cc2)cc1	-21%	16%	44*	42*	?	-26%
CCc1ccn2cc(-c3cc(-c4ccccc4)no3)nc2c1	10µM*	-8%	23	37*	-7%	-83%
CC(=O)Nc1cccc(NC(=O)CSc2nnc(Cc3cccn3C)n2-c2ccc(C)cc2)c1	7%	31%	4	1	4.1µM*	?
CCOc1ccccc1NC(=O)COC(=O)c1cnc(C)cn1	8%	3%	.	.	15%	13%
O=C(NCCN1CCC(n2c(=O)[nH]c3ccccc32)CC1)N1c2ccccc2Sc2ccccc21	.	-18%	.	.	.	.
CC(=O)c1sc(Nc2cccc3ccccc23)nc1C	-12%	-3%	.	.	.	.
O=C(CN1CCc2ccccc2C1)Nc1cc(S(=O)(=O)N2CCOCC2)ccc1N1CCCC1	0%	0%	-11	-2	?	?
O=C(CCCc1ccccc1)N1CCN(C2CCCCC2)CC1	12%	-19%	.	29*	?	115%
O=c1[nH]c(/C=C/c2ccc(Cl)cc2Cl)c([N+](=O)[O-])c(=O)[nH]1	10%	-1%	-22	-2	497%	195%
C/C=C/c1cnc2c(c1)C(=O)N([C@H](C)CO)C[C@@H](C)[C@@H](CN(C)C(=O)NC1CCCC1)O2	.	-1%	.	.	.	.
CC(=O)Nc1ccc(S(=O)(=O)N2CCCC2C(=O)Nc2ccc3c(c2)OCCO3)cc1 (stereo unspecified)	19%	23%	-3	-1	0%	-9%
